Screening results deposited in PubChem by several laboratories.
A selection: hits, their analogues and other compounds. The true share with any hit is near 1.6%.
NRP1-CendR mod – alters CendR peptide binding to human NRP-1 | inhibition, % at 25 µM | FAM-RPARPAR peptide binding to NRP-1, fluorescence polarization | O14786 | actives 0.85% (n = 360,000);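 active means inhibition or corrected inhibition above about 18%, plus a signal ratio from 0.5 to 1.5, limit read from the data, passing the limit was not always enough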
ATG4B inh – ATG4B (human) cysteine protease inhibition | Q9Y4P1 | ATG4B cleavage of LC3-PLA2, NBD-HPC fluorescence, 1 h | inhibition, % at 8.33 µM | actives 0.51% (n = 340,000); in the data active means inhibition above about 40%
Target sequence (Q9Y4P1 whole entry, looked up): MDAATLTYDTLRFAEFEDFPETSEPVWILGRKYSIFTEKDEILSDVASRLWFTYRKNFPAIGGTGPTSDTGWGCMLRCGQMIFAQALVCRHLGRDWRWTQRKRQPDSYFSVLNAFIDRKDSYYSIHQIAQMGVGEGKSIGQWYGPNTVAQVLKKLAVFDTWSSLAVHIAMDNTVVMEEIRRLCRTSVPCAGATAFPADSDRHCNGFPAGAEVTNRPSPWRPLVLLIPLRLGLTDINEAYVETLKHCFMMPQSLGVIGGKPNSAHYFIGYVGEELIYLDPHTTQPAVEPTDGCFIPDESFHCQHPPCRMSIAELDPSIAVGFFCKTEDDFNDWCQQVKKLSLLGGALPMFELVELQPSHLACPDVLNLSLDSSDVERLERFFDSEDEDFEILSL
PKA-R2B act – activates the human PKA-R2B holoenzyme complex | PKA-R2B holoenzyme dissociation, Cy5-IP20 fluorescence polarization; R2B truncated from residue 108, S112A mutant; 0% DMSO only, 100% 113 µM cGMP | activation, % at 11.4 µM | actives 0.079% (n = 340,000);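 active means activation above a cutoff set at the mean over all compounds plus 3 SD, cut at about 18% in these data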;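 further: higher means more holoenzyme dissociation and a rise in polarization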
PKA-R1A activ – activates the PKA-R1A holoenzyme complex. P00514+P68181. PKA-R1A dissociation, Cy5-IP20 fluorescence polarization; scaled: DMSO 0%, 113 µM cGMP 100%. activation, % at 11.4 µM. actives 0.083% (n = 340,000);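 active means percent activation above the mean of all tested compounds plus 3 SD, cut at about 19% in these data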;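 further: higher means more PKAc released from R1A so a rise in polarization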
VLA-4 inh – inhibition in a human VLA-4 binding assay | actives 0.2% (n = 330,000) | P13612 | VLA-4 expressing cells, ligand binding flow cytometry | AID 2557 | inhibition, % (about 7 µM as worked out from the volumes in the protocol)
ATG4B confirm – confirmation of human ATG4B inhibitors; shares compounds with ATG4B inh; ATG4B protease fluorescent substrate cleavage assay; inhibition, % at 8.33 µM; AID 504757; actives 92% (n = 320); in the data active means inhibition above about 39%
PLA2 ctr – PLA2 (human) inhibition in ATG4B counter-screen; shares compounds with ATG4B inh; purified PLA2, NBD-C6-HPC fluorescence, 45 min; inhibition, % at 8.33 µM; actives 66% (n = 1,600)
Target sequence (P04054 whole entry, looked up): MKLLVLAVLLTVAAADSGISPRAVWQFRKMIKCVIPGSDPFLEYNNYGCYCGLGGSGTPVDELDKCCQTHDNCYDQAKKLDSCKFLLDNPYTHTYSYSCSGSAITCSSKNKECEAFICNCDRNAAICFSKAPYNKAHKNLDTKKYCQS
* = called active by the depositor. Unless noted, no stated cut-off is given here; in the data, active means inhibition above about 50%; inactive means the rest.

C=CCn1c(SCC(=O)Nc2cc(Cl)ccc2C(=O)O)nc2sc(C)c(C)c2c1=O was read as NRP1-CendR mod -51, ATG4B inh 61*, PKA-R2B act -4, PKA-R1A activ -2, VLA-4 inh 6 and PLA2 ctr 53*.
N#Cc1c(-c2ccccc2)cc(-c2ccccc2)nc1SCCC(=O)O was read as NRP1-CendR mod -36, ATG4B inh 51*, PKA-R2B act 3, PKA-R1A activ -2, VLA-4 inh -2 and PLA2 ctr 68*.
Screening CN(C)c1ccnc(Oc2ccc(Cl)cc2)c1C#N returned NRP1-CendR mod -11, ATG4B inh 14, PKA-R2B act -12, PKA-R1A activ -3 and VLA-4 inh 15.
Screening O=C(CSc1nc2ccccc2c(=O)n1-c1ccc(Cl)cc1)N/N=C/C=C/c1ccccc1[N+](=O)[O-] returned NRP1-CendR mod 0, ATG4B inh 54*, PKA-R2B act -10, PKA-R1A activ 1, VLA-4 inh -3, ATG4B confirm 72* and PLA2 ctr 17.
For CCc1c2c(nc3ccc(OC(=O)N4CCC(N5CCCCC5)CC4)cc13)-c1cc3c(c(=O)n1C2)COC(=O)[C@]3(O)CC the results were NRP1-CendR mod -4, ATG4B inh -8, PKA-R2B act 5, PKA-R1A activ 7 and VLA-4 inh 2.
Cc1ccccc1CSc1nnc(-c2cccs2)n1Cc1ccco1 was read as NRP1-CendR mod -1, ATG4B inh 78*, PKA-R2B act 2, PKA-R1A activ -11, VLA-4 inh 32 and PLA2 ctr 75*.
For COc1ccc(S(=O)(=O)Nc2cc3c4c(c2)CC(=O)N4CCC3)cc1C the results were NRP1-CendR mod 10, ATG4B inh -6, PKA-R2B act -8, PKA-R1A activ 0 and VLA-4 inh 8.
`Cc1ccc(C2C(/C=C3/SC(=S)NC3=O)=C(c3cccs3)Oc3ccccc32)cc1` (stereo not drawn) gave NRP1-CendR mod -51, ATG4B inh 57*, PKA-R2B act 8, PKA-R1A activ 1, VLA-4 inh -2 and PLA2 ctr 55*.
Screening COc1ccc2c(c1)C(=O)O[C@@H](c1ccccc1)C[C@@H](O)C(=O)CC2 returned NRP1-CendR mod -13.
For Cc1c(Cl)cccc1NC(=O)COC(=O)c1c2c(nc3ccccc13)CCN(Cc1ccccc1)C2 the results were NRP1-CendR mod -22, ATG4B inh 74*, PKA-R2B act -11, PKA-R1A activ 0, VLA-4 inh 10 and PLA2 ctr 85*.
`CC(C)Nc1nc(NC(C)C)nc(NS(=O)(=O)c2ccc(N)cc2)n1` gave NRP1-CendR mod 5, ATG4B inh -4, PKA-R2B act -7, PKA-R1A activ -15 and VLA-4 inh 9.
Screening OC(c1cc(F)cc(Cl)c1)c1ncc(-c2ccccc2Cl)[nH]1 (stereo not drawn) returned NRP1-CendR mod -1.
`CC(C)c1ccccc1NC(=O)COC(=O)c1c2c(nc3ccccc13)CCN(Cc1ccccc1)C2` gave NRP1-CendR mod -15, ATG4B inh 46*, PKA-R2B act -11, PKA-R1A activ -15, VLA-4 inh -28 and PLA2 ctr 58*.
CC1(NC(=O)CCc2ccccc2)CCN(CCCc2ccccc2)C1=O (stereo not drawn) was read as NRP1-CendR mod 6, ATG4B inh -2, PKA-R2B act 2, PKA-R1A activ -15 and VLA-4 inh 15.
COc1ccc(C2OC(=O)c3ccccc3S2)cc1 (stereo not drawn) was read as NRP1-CendR mod -11, ATG4B inh 54*, PKA-R2B act 5, PKA-R1A activ -5, VLA-4 inh 6 and PLA2 ctr 54*.
`Brc1ccc(-c2nnc3n2C2(CCCC2)Cc2ccccc2-3)o1` gave NRP1-CendR mod -4, ATG4B inh 52*, PKA-R2B act 2, PKA-R1A activ 8, VLA-4 inh 0 and PLA2 ctr 63*.
For CC(C)CC(C(=O)O)C(C)CC(=O)Nc1ccn(-c2ccccc2)n1 (stereo not drawn) the results were NRP1-CendR mod -1, ATG4B inh 2, PKA-R2B act -6, PKA-R1A activ -7 and VLA-4 inh -5.
For O=C(O)c1cc(NN=Nc2cccc(S(=O)(=O)O)c2)cc([N+](=O)[O-])c1 the results were NRP1-CendR mod -12, ATG4B inh -2, PKA-R2B act 3, PKA-R1A activ 1 and VLA-4 inh -2.
Screening O=C(c1ccc2c(=O)n(C3CCCC3)c(=S)[nH]c2c1)N1CCCCCC1 returned NRP1-CendR mod 5, ATG4B inh 62*, PKA-R2B act -1, PKA-R1A activ 6, VLA-4 inh -4 and PLA2 ctr 65*.
For Cc1cccc(-n2cnc3cc(C(=O)N4CCc5ccccc54)ccc32)c1 the results were NRP1-CendR mod -1, ATG4B inh 62*, PKA-R2B act -11, PKA-R1A activ -10, VLA-4 inh -16 and PLA2 ctr 64*.
Screening COc1ccc(-c2nn(-c3ccccc3)cc2C(=O)N2CCN(S(=O)(=O)c3cccc(F)c3)CC2)cc1 returned NRP1-CendR mod -3, ATG4B inh -9, PKA-R2B act -14, PKA-R1A activ -8 and VLA-4 inh 5.
`Cc1ccc(C(=O)O)cc1N=Cc1cc(Br)cc(Br)c1O` gave NRP1-CendR mod -78, ATG4B inh 44*, PKA-R2B act -3, PKA-R1A activ 7, VLA-4 inh -7, ATG4B confirm 59* and PLA2 ctr 21.
Screening COc1ccc(C)cc1S(=O)(=O)N(CC(=O)Nc1cc([N+](=O)[O-])ccc1C)c1ccc(C)c(C)c1 returned NRP1-CendR mod -2, ATG4B inh 77*, PKA-R2B act 5, PKA-R1A activ 5, VLA-4 inh 0 and PLA2 ctr 87*.
`Cc1csc(NC(=O)c2cc3c(C)nn(Cc4ccccc4Cl)c3s2)n1` gave NRP1-CendR mod -26, ATG4B inh 66*, PKA-R2B act 3, PKA-R1A activ 7, VLA-4 inh -9 and PLA2 ctr 58*.
Screening COc1ccc2c(c1)[nH]c1c(=O)n(Cc3ccco3)cnc12 returned NRP1-CendR mod 4, ATG4B inh 7, PKA-R2B act -1, PKA-R1A activ -1 and VLA-4 inh 11.
`COc1cc(NC(=O)c2ccc(OCc3c(C)noc3C)c(OC)c2)cc(OC)c1` gave NRP1-CendR mod -11, ATG4B inh -1, PKA-R2B act -7, PKA-R1A activ -10 and VLA-4 inh -4.
